From the supplement of paper PMC10849652
Targets with a hit are over-represented here; the source holds about 7,900 in all. About 0.6% of all pairs of compound and target were hits. A number with no mark means an inactive call.

Columns and labels:
Assay in all cases: log2 fold change, soluble protein after heating vs DMSO (PISA); higher = thermal stabilisation; K562 cells, 10 uM, 30 min; active = over 0.2 and 3.5 SD of the protein, either way, in both replicates (recomputed)
[1] = compound: CC1=C(C=C(C=C1)NC(=O)C2=CC(=CC=C2)C(C)(C)C#N)NC3=CC4=C(C=C3)N=CN(C4=O)C
How it was run: (§1)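 K562 cells at 2×10^6 cells/mL were treated for 30 min with 10 μM compound, and aliquots were heated for 3 min over 48°C-58°C before pooling. Extraction used PBS with 0.5% NP-40 at 4°C, and soluble protein was the supernatant after 21,000xg for 90 min, measured by TMTpro 16plex LC-MS/MS with channel sums equalised. Thermal stability values, relative to control samples and from duplicates, are log2 fold changes.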

[2] = compound: CC1=C(C=C(C=C1)NC(=O)C2=CC(=CC=C2)N(C)C)NC(=O)C3=CC=C(C=C3)O
How it was run: as §1

[3] = compound: CC1=CC=C(C=C1)SC2=C3C=C(SC3=CN=C2)C(=O)N
How it was run: as §1

[4] = compound: CC1=NC(=CC=C1)C2=C(N=C(N2)C(C)(C)C)C3=CC4=NC=CN=C4C=C3
How it was run: as §1

vemurafenib = compound: CCCS(=O)(=O)Nc1ccc(F)c(C(=O)c2c[nH]c3ncc(-c4ccc(Cl)cc4)cc23)c1F [vemurafenib]
How it was run: as §1

[5] = compound: CCCS(=O)(=O)Nc1ccc(F)c(C(=O)c2c[nH]c3ncc(Cl)cc23)c1F
How it was run: as §1

[6] = compound: CCCc1cc(C)[nH]c(=O)c1CNC(=O)c1cc(-c2ccnc(N3CCN(C)CC3)c2)cc2c1cnn2C(C)C
How it was run: as §1

givinostat = compound: CCN(CC)Cc1ccc2cc(COC(=O)Nc3ccc(C(=O)NO)cc3)ccc2c1 [givinostat]
How it was run: as §1

barasertib = compound: CCN(CCCOc1ccc2c(Nc3cc(CC(=O)Nc4cccc(F)c4)[nH]n3)ncnc2c1)CCOP(=O)(O)O [barasertib]
How it was run: as §1

[7] = compound: CC[C@@H]1C(=O)N(C)c2cnc(Nc3ccc(C(=O)NC4CCN(C)CC4)cc3OC)nc2N1C1CCCC1
How it was run: as §1

volasertib = compound: CC[C@@H]1C(=O)N(C)c2cnc(Nc3ccc(C(=O)N[C@H]4CC[C@H](N5CCN(CC6CC6)CC5)CC4)cc3OC)nc2N1C(C)C [volasertib]
How it was run: as §1

[8] = compound: CC[C@H](C)N1C=C(C2=C(C=C(C=C21)C3=CN=C(C=C3)N4CCNCC4)C(=O)NCC5=C(C=C(NC5=O)C)C)C
How it was run: as §1

[9] = compound: CCn1c(C(=O)N(C2CC2)C2CC2)cc2c3c(ncn3C)c(Nc3cc(C)n(C)n3)nc21
How it was run: as §1

[10] = compound: CCn1cc(-c2ccnc3[nH]c(-c4cccc(CN(C)C)c4)cc23)c(-c2ccc(NC(=O)N(C)C)cc2)n1
How it was run: as §1

[11] = compound: CN(C)CC(=O)Nc1ccc2[nH]c(=O)c3ccccc3c2c1
How it was run: as §1

rosiglitazone = compound: CN(CCOC1=CC=C(C=C1)C[C@H]2C(=O)NC(=O)S2)C3=CC=CC=N3 (racemic) [rosiglitazone]
How it was run: as §1

[12] = compound: CN1C2=C(C3=C1C(=O)N(N=C3)CC4=CC(=CC=C4)N)SC(=C2)S(=O)C
How it was run: as §1

[13] = compound: CN1CCC(CNc2ccc3ncc(-c4cccc(OC(F)(F)F)c4)n3n2)CC1
How it was run: as §1

Nexturastat A = compound: CCCCN(Cc1ccc(C(=O)NO)cc1)C(=O)Nc1ccccc1 [Nexturastat A]
How it was run: as §1

epoxomicin = compound: CC[C@H](C)[C@@H](C(=O)N[C@@H]([C@@H](C)O)C(=O)N[C@@H](CC(C)C)C(=O)[C@]1(CO1)C)NC(=O)[C@H]([C@@H](C)CC)N(C)C(=O)C [epoxomicin]
How it was run: as §1

Sequence of UniProt P51532 (P51532 whole entry, looked up): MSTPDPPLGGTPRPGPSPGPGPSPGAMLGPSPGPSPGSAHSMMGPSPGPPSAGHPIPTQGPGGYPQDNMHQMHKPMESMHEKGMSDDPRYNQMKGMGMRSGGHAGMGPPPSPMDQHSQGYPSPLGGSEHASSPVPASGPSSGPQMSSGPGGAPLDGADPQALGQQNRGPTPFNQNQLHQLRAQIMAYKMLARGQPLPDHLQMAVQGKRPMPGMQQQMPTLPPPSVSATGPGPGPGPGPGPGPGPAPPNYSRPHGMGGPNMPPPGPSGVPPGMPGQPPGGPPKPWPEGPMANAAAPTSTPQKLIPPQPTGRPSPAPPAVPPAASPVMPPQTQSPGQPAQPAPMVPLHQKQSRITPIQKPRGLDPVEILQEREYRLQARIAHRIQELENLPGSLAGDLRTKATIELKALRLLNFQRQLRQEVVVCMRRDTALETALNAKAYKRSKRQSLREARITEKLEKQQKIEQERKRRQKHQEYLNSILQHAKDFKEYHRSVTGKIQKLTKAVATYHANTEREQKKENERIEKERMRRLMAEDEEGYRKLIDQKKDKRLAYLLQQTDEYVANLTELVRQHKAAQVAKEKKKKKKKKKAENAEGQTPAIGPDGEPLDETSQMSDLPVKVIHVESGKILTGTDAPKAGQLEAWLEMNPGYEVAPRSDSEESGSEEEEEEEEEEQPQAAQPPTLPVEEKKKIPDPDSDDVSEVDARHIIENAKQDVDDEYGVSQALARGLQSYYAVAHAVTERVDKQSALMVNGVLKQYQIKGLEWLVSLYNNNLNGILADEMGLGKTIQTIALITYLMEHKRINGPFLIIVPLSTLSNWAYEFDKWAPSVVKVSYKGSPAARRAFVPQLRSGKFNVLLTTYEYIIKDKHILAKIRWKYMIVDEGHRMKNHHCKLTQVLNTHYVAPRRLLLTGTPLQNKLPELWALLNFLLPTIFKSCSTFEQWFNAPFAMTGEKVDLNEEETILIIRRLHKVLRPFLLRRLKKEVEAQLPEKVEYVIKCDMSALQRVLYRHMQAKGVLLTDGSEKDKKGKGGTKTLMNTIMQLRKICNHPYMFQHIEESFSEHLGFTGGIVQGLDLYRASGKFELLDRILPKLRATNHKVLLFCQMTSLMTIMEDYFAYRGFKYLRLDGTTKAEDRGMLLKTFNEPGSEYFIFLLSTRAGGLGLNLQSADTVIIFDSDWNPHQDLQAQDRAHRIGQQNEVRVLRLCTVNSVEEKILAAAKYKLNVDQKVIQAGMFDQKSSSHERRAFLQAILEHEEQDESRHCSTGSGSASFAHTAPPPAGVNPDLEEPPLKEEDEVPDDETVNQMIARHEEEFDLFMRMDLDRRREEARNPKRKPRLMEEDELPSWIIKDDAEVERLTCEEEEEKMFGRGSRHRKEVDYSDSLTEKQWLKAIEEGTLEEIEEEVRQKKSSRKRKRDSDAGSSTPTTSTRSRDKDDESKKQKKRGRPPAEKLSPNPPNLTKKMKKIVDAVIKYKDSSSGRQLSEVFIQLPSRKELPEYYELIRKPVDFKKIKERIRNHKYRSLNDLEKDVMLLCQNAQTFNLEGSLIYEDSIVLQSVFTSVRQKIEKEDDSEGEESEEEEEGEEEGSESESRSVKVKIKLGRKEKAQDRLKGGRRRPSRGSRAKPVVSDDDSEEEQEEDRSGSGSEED
Sequence of UniProt Q969X1 (Q969X1 whole entry, looked up): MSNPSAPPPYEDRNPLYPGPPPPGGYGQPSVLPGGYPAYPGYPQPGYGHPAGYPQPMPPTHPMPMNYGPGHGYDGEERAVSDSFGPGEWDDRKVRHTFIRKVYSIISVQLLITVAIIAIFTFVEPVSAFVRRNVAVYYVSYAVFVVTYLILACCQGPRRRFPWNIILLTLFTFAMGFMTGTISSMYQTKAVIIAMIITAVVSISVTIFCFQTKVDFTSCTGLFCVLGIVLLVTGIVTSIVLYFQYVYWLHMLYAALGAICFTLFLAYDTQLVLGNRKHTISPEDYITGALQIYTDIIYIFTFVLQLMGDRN
Sequence of UniProt Q6PCB7 (Q6PCB7 whole entry, looked up): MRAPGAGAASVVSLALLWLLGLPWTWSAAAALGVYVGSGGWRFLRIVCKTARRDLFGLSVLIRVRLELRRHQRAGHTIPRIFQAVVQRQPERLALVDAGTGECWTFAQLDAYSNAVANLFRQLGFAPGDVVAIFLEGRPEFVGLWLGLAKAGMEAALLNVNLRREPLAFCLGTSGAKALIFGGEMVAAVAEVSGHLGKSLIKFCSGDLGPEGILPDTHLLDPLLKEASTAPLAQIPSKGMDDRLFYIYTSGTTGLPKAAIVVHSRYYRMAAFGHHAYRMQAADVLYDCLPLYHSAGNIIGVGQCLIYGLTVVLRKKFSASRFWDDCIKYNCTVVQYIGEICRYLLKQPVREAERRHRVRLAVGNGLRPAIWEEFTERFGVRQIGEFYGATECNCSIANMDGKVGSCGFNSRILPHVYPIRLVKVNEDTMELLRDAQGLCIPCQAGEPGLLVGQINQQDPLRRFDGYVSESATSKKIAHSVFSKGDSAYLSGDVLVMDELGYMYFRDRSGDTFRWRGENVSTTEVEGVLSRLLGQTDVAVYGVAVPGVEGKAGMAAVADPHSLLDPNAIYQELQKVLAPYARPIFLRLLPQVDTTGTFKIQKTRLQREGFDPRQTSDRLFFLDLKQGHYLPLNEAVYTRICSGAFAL
Sequence of UniProt P30626 (P30626 whole entry, looked up): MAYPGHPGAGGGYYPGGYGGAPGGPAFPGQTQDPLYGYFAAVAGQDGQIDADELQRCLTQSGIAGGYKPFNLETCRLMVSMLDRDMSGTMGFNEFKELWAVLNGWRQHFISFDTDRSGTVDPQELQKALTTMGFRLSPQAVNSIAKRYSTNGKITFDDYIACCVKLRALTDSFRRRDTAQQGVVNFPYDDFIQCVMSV
Sequence of UniProt Q9NVC3 (Q9NVC3 whole entry, looked up): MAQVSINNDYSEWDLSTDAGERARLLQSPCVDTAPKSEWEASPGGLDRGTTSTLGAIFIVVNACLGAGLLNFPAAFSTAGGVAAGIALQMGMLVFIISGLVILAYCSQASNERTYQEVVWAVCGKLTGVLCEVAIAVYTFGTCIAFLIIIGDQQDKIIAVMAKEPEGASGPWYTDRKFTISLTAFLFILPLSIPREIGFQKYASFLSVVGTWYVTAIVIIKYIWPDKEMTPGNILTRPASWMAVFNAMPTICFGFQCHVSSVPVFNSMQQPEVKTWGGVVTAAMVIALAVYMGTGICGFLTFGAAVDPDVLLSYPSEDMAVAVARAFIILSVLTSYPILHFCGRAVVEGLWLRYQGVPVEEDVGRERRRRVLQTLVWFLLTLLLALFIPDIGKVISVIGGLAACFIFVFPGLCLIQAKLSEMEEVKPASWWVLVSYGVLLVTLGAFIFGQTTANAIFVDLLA
Sequence of UniProt Q9NRS6 (Q9NRS6 whole entry, looked up): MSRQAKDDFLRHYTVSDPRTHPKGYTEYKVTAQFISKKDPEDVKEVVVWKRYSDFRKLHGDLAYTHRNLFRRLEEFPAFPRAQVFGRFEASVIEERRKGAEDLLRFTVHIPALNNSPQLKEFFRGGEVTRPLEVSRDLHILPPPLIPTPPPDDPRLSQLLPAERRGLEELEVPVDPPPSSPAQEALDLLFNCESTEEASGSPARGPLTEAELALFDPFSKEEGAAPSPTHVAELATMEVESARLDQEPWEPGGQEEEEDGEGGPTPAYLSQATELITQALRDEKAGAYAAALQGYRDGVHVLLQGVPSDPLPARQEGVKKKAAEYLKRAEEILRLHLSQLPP
Sequence of UniProt Q5VWP2 (Q5VWP2 whole entry, looked up): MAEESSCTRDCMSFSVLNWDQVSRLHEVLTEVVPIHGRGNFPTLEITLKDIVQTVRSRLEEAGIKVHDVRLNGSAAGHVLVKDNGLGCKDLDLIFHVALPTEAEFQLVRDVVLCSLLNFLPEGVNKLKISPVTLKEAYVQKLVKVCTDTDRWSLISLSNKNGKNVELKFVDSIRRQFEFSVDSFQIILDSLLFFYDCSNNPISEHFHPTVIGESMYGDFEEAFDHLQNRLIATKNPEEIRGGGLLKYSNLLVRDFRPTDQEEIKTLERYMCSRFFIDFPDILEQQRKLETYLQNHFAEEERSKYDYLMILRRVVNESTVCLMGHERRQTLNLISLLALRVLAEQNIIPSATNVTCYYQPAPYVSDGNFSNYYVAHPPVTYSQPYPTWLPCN
Sequence of UniProt Q9BUA3 (Q9BUA3 whole entry, looked up): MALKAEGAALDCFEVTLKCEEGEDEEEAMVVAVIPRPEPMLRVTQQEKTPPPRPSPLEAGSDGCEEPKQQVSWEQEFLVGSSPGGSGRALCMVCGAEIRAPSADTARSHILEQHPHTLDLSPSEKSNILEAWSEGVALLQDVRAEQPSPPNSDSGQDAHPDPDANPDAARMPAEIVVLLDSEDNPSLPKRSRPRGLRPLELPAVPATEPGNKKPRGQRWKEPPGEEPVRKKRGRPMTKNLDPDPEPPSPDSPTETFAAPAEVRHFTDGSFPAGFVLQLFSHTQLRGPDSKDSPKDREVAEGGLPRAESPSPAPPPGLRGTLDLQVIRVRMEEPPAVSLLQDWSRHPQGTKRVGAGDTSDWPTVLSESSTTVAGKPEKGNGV
Sequence of UniProt Q9BWG4 (Q9BWG4 whole entry, looked up): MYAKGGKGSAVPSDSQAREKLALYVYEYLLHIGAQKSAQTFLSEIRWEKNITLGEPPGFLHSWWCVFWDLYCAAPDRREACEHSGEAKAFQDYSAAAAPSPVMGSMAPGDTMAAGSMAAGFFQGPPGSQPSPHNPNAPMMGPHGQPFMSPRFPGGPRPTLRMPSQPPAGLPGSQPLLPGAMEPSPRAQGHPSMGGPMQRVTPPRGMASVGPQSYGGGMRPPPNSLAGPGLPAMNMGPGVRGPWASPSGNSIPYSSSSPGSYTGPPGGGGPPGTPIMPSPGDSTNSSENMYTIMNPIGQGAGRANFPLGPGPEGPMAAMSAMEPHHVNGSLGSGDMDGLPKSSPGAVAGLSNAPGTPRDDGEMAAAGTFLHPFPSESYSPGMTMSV
Sequence of UniProt P62318 (P62318 whole entry, looked up): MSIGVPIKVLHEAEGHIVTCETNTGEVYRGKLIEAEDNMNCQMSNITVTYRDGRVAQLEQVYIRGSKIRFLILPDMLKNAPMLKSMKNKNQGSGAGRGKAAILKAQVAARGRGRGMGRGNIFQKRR

Target | log2 fold change [1] | log2 fold change [2] | log2 fold change [3] | log2 fold change [4] | log2 fold change (vemurafenib) | log2 fold change [5] | log2 fold change [6] | log2 fold change (givinostat) | log2 fold change (barasertib) | log2 fold change [7] | log2 fold change (volasertib) | log2 fold change [8] | log2 fold change [9] | log2 fold change [10] | log2 fold change [11] | log2 fold change (rosiglitazone) | log2 fold change [12] | log2 fold change [13] | log2 fold change (Nexturastat A) | log2 fold change (epoxomicin)
TENT5C (UniProt Q5VWP2) | -0.011 | 0.037 | -0.019 | 0.088 | 0.097 | 0.005 | -0.137 | 0.014 | 0.01 | -0.073 | -0.038 | 0.005 | 0.085 | 0.009 | 0.031 | 0.033 | -0.066 | -0.082 | – | –
TMBIM1 (UniProt Q969X1) | 0.113 | -0.055 | 0.09 | – | -0.132 | 0.185 | -0.134 | 0.004 | -0.057 | 0.086 | 0.002 | -0.014 | 0.034 | 0.044 | 0.029 | -0.013 | -0.035 | -0.03 | -0.02 | -0.033
TK1 (UniProt K7ERV3) | -0.185 | -0.055 | -0.273 | – | -0.077 | -0.009 | -0.149 | – | 0.088 | – | 0.055 | -0.163 | – | -0.014 | 0.084 | 0.035 | -0.024 | 0.005 | -0.178 | 0.007
SLC38A2 (UniProt Q96QD8) | 0.118 | 0.026 | 0.067 | 0.062 | 0.032 | 0.096 | -0.107 | -0.014 | -0.039 | 0.035 | 0.004 | -0.091 | 0.084 | – | -0.022 | 0.002 | -0.1 | – | -0.133 | -0.078
SSBP4 (UniProt Q9BWG4) | 0.056 | -0.017 | -0.133 | 0.003 | – | 0.021 | -0.036 | -0.042 | 0.053 | 0 | -0.056 | -0.036 | -0.116 | -0.009 | – | 0.162 | -0.238 | 0.036 | – | –
SYNE2 isoform 2 (UniProt Q8WXH0) | -0.084 | 0.014 | 0.064 | -0.131 | -0.04 | 0 | -0.171 | 0.43 | 0.079 | 0.039 | -0.025 | -0.145 | -0.181 | -0.274 | -0.044 | 0.053 | -0.021 | -0.025 | – | –
SLC38A7 (UniProt Q9NVC3) | 0.092 | 0.009 | 0 | 0.094 | 0.042 | 0.012 | -0.002 | 0.008 | -0.012 | -0.283 | -0.054 | -0.023 | -0.018 | 0.109 | -0.123 | 0.036 | – | -0.589 | -0.04 | 0.078
SMARCA4 (UniProt P51532) | 0.039 | -0.111 | -0.296 | -0.028 | -0.261 | -0.556 | -0.084 | 0.159 | 0.137 | 0.019 | 0.121 | – | -0.245 | 0.119 | -0.191 | 0.065 | 0.177 | -0.046 | 0.351 | 0
ST6GAL1 (UniProt P15907) | 0.025 | -0.032 | -0.028 | -0.064 | -0.1 | -0.069 | 0.047 | -0.005 | -0.014 | -0.221 (active) | -0.257 | 0.003 | 0.019 | 0.01 | 0.041 | 0.058 | -0.057 | -0.149 | -0.031 | -0.066
SRFBP1 (UniProt Q8NEF9) | 0.008 | -0.019 | -0.127 | -0.025 | – | -0.012 | -0.012 | -0.061 | -0.045 | 0.208 | 0.157 | -0.094 | -0.088 | 0.049 | – | 0.078 | 0.117 | 0.277 | 0.111 | -0.047
SNX15 (UniProt Q9NRS6) | -0.25 | -0.009 | -0.015 | -0.089 | -0.122 | -0.021 | 0.061 | – | 0.012 | 0.177 | -0.223 | -0.023 | – | -0.016 | -0.045 | -0.051 | 0.119 | 0.039 | – | –
SPINDOC (UniProt Q9BUA3) | 0.157 | 0.037 | -0.074 | -0.139 | 0.113 | 0.11 | -0.013 | -0.127 | 0.129 | -0.131 | -0.178 | -0.243 | -0.094 | 0.105 | 0.074 | -0.041 | -0.222 | -0.02 | -0.014 | 0.071
SRCAP (UniProt Q6ZRS2) | -0.177 | -0.286 | 0.058 | 0.036 | 0.278 | 0.082 | -0.02 | -0.041 | 0.026 | 0.068 | -0.207 | -0.059 | 0.066 | -0.041 | 0.121 | 0.01 | -0.001 | -0.006 | – | –
TANGO6 (UniProt Q9C0B7) | 0.069 | -0.006 | 0.039 | 0.031 | – | 0.068 | -0.052 | 0.131 | 0.048 | 0.276 | -0.375 (active) | 0.052 | -0.165 | – | – | 0.037 | 0.006 | – | -0.051 | 0.035
SLC27A1 (UniProt Q6PCB7) | -0.186 | 0.036 | -0.046 | 0.12 | -0.109 | -0.008 | -0.01 | 0.049 | 0.043 | – | -0.639 (active) | 0.022 | -0.008 | – | 0.008 | -0.01 | -0.072 | – | -0.061 | -0.021
SOX5 (UniProt P35711) | -0.125 | 0.004 | -0.144 | 0.02 | -0.05 | -0.063 | 0.042 | 0.013 | -0.119 | – | -0.082 | 0.014 | 0.099 | – | -0.062 | 0.046 | – | – | – | –
SNRPD3 (UniProt P62318) | -0.03 | 0.031 | -0.048 | -0.079 | -0.015 | -0.102 | -0.126 | 0 | -0.039 | 0.194 | 0.134 | -0.058 | 0.005 | 0.058 | -0.07 | -0.047 | 0.001 | 0.198 | -0.023 | -0.037
SRI (UniProt P30626) | 0.035 | -0.092 | 0.094 | 0.037 | 0.092 | 0.045 | -0.055 | -0.03 | 0.107 | 0.008 | -0.111 | -0.013 | 0.09 | -0.058 | 0.009 | 0.003 | -0.071 | 0.126 | -0.073 | 0.393 (active)
